Screening results deposited in PubChem by National Center for Advancing Translational Sciences (NCATS).
IDH1 R132H inh: blocks human mutant IDH1 R132H enzyme. AID 602179. 390,000 tested, 0.093% active. Potency, µM (series often up to 76.6 µM), hits mostly inhibitors. IDH1-R132H enzyme, NADPH consumption, diaphorase/resazurin fluorescence. O75874; further: nearly all actives have a fitted effect of over 65% in size
Target sequence (O75874 whole entry R132H, stated change not applied): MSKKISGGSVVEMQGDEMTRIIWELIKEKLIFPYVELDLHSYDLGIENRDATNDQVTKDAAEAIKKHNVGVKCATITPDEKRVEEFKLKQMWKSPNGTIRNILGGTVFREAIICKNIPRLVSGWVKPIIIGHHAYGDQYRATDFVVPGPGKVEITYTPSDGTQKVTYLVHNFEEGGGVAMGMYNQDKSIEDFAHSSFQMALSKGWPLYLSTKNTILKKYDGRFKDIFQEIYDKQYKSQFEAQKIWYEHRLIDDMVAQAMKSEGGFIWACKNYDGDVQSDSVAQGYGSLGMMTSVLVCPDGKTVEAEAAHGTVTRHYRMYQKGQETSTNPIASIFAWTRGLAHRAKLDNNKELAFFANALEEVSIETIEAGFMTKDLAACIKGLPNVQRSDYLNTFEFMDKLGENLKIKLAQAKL
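IDH1-R132H (0.5 ug/mL) preincubated 30 min with compound, then NADPH (0.016 mM) and alpha-KG (2 mM) added; 80 min at RT, pH 7.5. Remaining NADPH coupled via diaphorase/resazurin to fluorescence (540/590 nm); concentration-response curves normalized to no-enzyme control.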
Nrf2 block: Nrf2 pathway inhibition | A549 ARE-Fluc reporter, luciferase luminescence, 18-24 h | Potency, µM (highest dose often 46 µM), most hits filed as inhibitors | 360,000 tested, 2.1% active; further: nearly all actives have a fitted effect of over 60% in size
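A549 ARE_Fluc cells (5000/well, 5% FBS OPTI-MEM) pre-incubated 2 h, then treated with compounds 18-24 h at 37C/5% CO2 in concentration-response. CellTiter-Fluor viability read first; BugLite luciferase luminescence after 15 min at room temperature gives Nrf2 activity.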
Nrf2 ARE act: activators of Nrf2 (ARE) signaling. AREc32 ARE-luciferase reporter (MCF7-derived line), luminescence, 24 h. Potency, µM (series often up to 46.1 µM), most hits filed as activators. 410,000 tested, 0.31% active. AID 624171; further: nearly all actives have a fitted effect of over 65% in size
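Nrf2 activation is followed as ARE-luciferase induction in the AREc32 line after one day of compound treatment; luminescence is read with Steady-Glo.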
A549 viability: A549 cytotoxicity, counter-screen for Nrf2 inhibitors; 390,000 tested, 0.16% active; Potency, µM (titrated, usually from 46 µM), hits mostly inhibitors; AID 504648; A549 ARE-Fluc cells, CellTiter-Fluor viability, 18-24 h
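Cytotoxicity counterscreen: CellTiter-Fluor fluorescence was measured in A549 ARE_Fluc cells after 18-24 h of compound exposure in a concentration series. The subsequent BugLite luminescent read reports ARE-luciferase activity.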
ELG1 DNA repair: ELG1-dependent DNA repair inhibition; HEK293T ELG1-luciferase reporter, luminescence, 16 h; DNA damage induced by 5-fluorouridine; Potency, µM (titrated, usually from 46.1 µM), hits mostly inhibitors; 330,000 tested, 2.3% active; AID 504467; further: nearly all actives have a fitted effect of over 55% in size
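HEK293T cells expressing luciferase-tagged ELG1 (2,000/well) received 5-Fluorouridine plus compound or DMSO for 16 hr at 37 °C. Luciferase was read by ONE-Glo luminescence after 30 min at room temperature.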
Hits are given with their value; n = inactive; u = inconclusive; x = not tested or not shown; [ ] = dose if it differs, or a comment. A selection: hits, their analogues and other compounds. The true share with any hit is near 3.8%. The call rests on the fitted dose curve; in most records, active means well fitted curve in the direction sought with a large enough effect; inconclusive means small, poorly fitted or top-dose-only effect, or another doubt; inactive means no such curve, though single readings can be large; an effect the other way counts as inactive or inconclusive.

SMILES	IDH1 R132H inh	Nrf2 block	Nrf2 ARE act	A549 viability	ELG1 DNA repair
CCOc1ccc(S(=O)(=O)Nc2cccc(Cl)c2)cc1	n	13µM	n	u	x
CN(C)c1ccc(/C=C/c2cccc[n+]2[O-])cc1	n	n	n	n	u
Cn1c(=O)c2c(nc(NC3CCCCC3)n2Cc2ccccc2)n(C)c1=O	n	n	n	n	u
CCOc1cc(N2CCOCC2)c(OCC)cc1NC(=O)c1ccc(OC)cc1	n	n	n	n	u
COc1cc2c(cc1NC(=O)Nc1ccc(C)cc1)oc1ccccc12	n	n	n	n	u
Oc1ccc2ccccc2c1/C=N/Nc1ccccc1	n	n	n	n	u
Cc1ccc2ncc(C(=O)NC(C)c3ccccc3)c(=O)n2c1 (stereo not given)	n	n	n	n	x
COc1ccc(Cn2c(C(=O)O)c(CNCCc3ccccc3Cl)c3ccc(C)cc32)cc1	n	u	n	u	x
O=C(CCS(=O)(=O)c1cc2c(cc1Cl)NC(=O)CO2)NCc1ccc(Cl)cc1	n	n	n	n	x
Cc1sc2c(c1C)c(=O)n(CCc1ccccc1)c(=O)n2Cc1ccc(C(C)(C)C)cc1	x	n	n	n	x
COc1ccccc1-c1nnc(SCC(=O)Nc2ccc(Cl)cc2Cl)o1	n	n	n	n	n
CCOC(=O)C1CCN(S(=O)(=O)c2cccc(-c3cn4cccnc4n3)c2)CC1	n	u	n	n	13µM
CC(=O)Nc1nc(-c2ccccc2)c(-c2ccccc2)o1	n	n	n	n	n
CC(=O)c1ccc(N/N=C(/C(N)=O)C2=NC(C)(C)Cc3ccccc32)cc1	n	u	n	u	20.6µM
C=C1C(=O)OC2CC1C(O)CC(C)=CCCC(C)=CC(O)CC2C (stereo not given)	n	9.2µM	u	15µM	x
C=C1CCN(C(Cc2ccccc2)C(=O)NC2CCN(Cc3ccccc3)CC2)S(=O)(=O)c2ccccc21 (stereo not given)	x	n	x	n	x
COc1ccc(C(=O)Nc2ccccc2C(=O)NCc2ccco2)cc1OC	n	n	n	n	15µM
CCn1cc2nc(SCc3ccccc3Cl)n(Cc3ccc(OC)cc3)c(=O)c2n1	n	u	n	u	x
C/C(=N\NC(=O)C(c1ccccc1)c1ccccc1)c1ccccn1	n	12µM	n	u	n
CCc1ccc(S(=O)(=O)c2nnn3c2nc(Nc2cccc(C)c2C)c2sccc23)cc1	n	u	n	n	x
CC[C@H](C)Cc1cn([C@@H](CCCCNC(=O)OC(C)(C)C)C(=O)NCCCCCCCCCCC(=O)N2CCN(C(=O)OC(C)(C)C)CC2)nn1	n	10µM	n	u	u
COc1ccccc1N1CCN(C(=O)CCn2c(=O)[nH]c3ccccc3c2=O)CC1	n	n	n	n	n
COc1cccc(NC(=O)CSc2nc3ccccc3c(=O)n2C)c1	n	15µM	n	n	9.2µM
COc1ccc(CCNc2nc(=S)[nH]c3cc(OC)c(OC)cc23)cc1OC	n	n	n	n	n
COc1cccc(CNC(=O)Cc2csc3ccccc23)c1OC	x	u	n	n	x
SMILES	IDH1 R132H inh	Nrf2 block	Nrf2 ARE act	A549 viability	ELG1 DNA repair
Cc1ccc(NC(=O)Cn2c(=O)n(Cc3ccco3)c(=O)c3oc4ccccc4c32)cc1C	n	n	n	n	x
O=C(O)c1ccc2c3c(ncnc13)-c1ccccc1C2=O	n	2.6µM	n	3.3µM	u
CC(C)COC(=O)N1C(COCc2ccccc2)CCC=CS1(=O)=O (stereo not given)	x	n	x	n	x
COc1cc(CN2CCc3ccccc3C2)cc([N+](=O)[O-])c1O	n	n	n	n	n
CC(C)(C)OC(=O)NCc1ccc(CNC(=O)c2nc[nH]c2C(=O)N2CCN(C(=O)OC(C)(C)C)CC2)cc1	n	26µM	n	n	12µM
Oc1ccccc1/C=N/Nc1nccnc1Cl	n	u	n	n	u
Cc1ccccc1Cc1c(C)nc2c(-c3ccccc3)c(C)[nH]n2c1=O	n	18µM	n	u	x
Cc1ccc(S(=O)(=O)N/N=C2/CC(c3ccccc3)Oc3ccccc32)cc1[N+](=O)[O-] (stereo not given)	n	u	n	n	u
Cc1cccc(/C=C/C(=O)c2cc(Br)ccc(=O)c2O)c1	n	u	22µM	u	u
CCOC(=O)Nc1cccc(NC(=O)c2cc(OC)cc(OC)c2)c1	n	n	n	n	14.6µM
O=C(C1CCN(S(=O)(=O)c2cccc3nsnc23)CC1)N1CC=C(c2ccccc2)CC1	n	u	n	n	18µM
CN(CCc1ccccc1)C(=O)c1cccc(NC(=O)Cc2cccc([N+](=O)[O-])c2)c1	n	u	n	n	23µM
Cn1c(SCc2ccc(F)cc2)nc2ccc(C(=O)NCc3cccc(Cl)c3)cc21	n	21µM	n	n	x
Cc1ccc([N+](=O)[O-])cc1NC(=O)c1ccccc1	n	n	7.94µM	n	n
O=C(NCc1ccccc1)C1CCN(c2ncnc3c2nc2n3CCCCC2)CC1	n	u	n	n	x
CCC1=C(OC(=O)N(CC)CC)N2C(=O)OC(=NCc3ccccc3)[C@]2(C)[C@H]2C1=CC[C@H]1C(=O)NC(=O)[C@H]12	n	18.4µM	n	n	n
CCC(Oc1ccc(F)cc1)C(=O)Nc1nc(-c2ccc(F)cc2)ns1 (stereo not given)	n	16µM	n	u	x
FC(F)Sc1ccc(N=C2NN=C(c3ccc4c(c3)OCCO4)CS2)cc1	u	16µM	n	16µM	u
Cc1nc2cc(-c3ccc(Cl)cc3)nn2c(C)c1CCC(=O)NC(C)c1ccc2c(c1)OCCO2 (stereo not given)	n	13µM	n	n	u
COCCNC(=S)NC(=O)c1ccc(C(C)(C)C)cc1	n	n	n	n	u
CCOC(=O)Cc1csc(NC(=O)Nc2ccc(F)cc2)n1	n	n	n	n	7.3µM
CN1c2cc(Cl)ccc2-c2nc(SCC(=O)Nc3ccc(F)cc3F)ncc2S1(=O)=O	n	16.4µM	n	n	x
Cc1ccc(-c2csc(NC(=O)c3ccccc3F)c2C(=O)O)cc1	n	u	n	n	u
CCOc1ccc(CN2CCN(S(=O)(=O)c3ccc(NC(C)=O)cc3)CC2)cc1	n	20.6µM	n	n	u
Cc1c(C(=O)Nc2ccc3nc(N4CCOCC4)sc3c2)oc2ccccc12	n	n	n	n	11µM
O=[N+]([O-])c1ccc(O)c(-c2cc(C(F)(F)F)nc(-c3ccccc3)n2)c1	n	u	n	8.2µM	u
CC(O)CNC(=O)C(=O)Nc1c2c(nn1-c1ccc(Cl)cc1)CSC2 (stereo not given)	n	x	n	n	x
COc1ccc(-c2n[nH]c(C(F)(F)F)c2-c2cc3ccccc3o2)c(O)c1	n	16µM	n	16µM	n
CCCCCC(=O)Nc1ccc(NC(=O)c2cc3ccccc3o2)c(OC)c1	n	n	n	n	x
CCOC(=O)N1CCN(c2nnc(-c3ccc(C)cc3)c3ccccc23)CC1	n	n	n	n	u
